Compounds with a hit are over-represented: about 1.4% of the library has one in this group of screens.
LYPLA1 inh = counter-screen for PME1 inhibitors: inhibitors of human LYPLA1; recombinant LYPLA1, FP-Rh probe fluorescence polarization; inhibition, % at 5.9 µM; 320,000 tested, 0.16% active; AID 2174;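 active means inhibition above the mean of all tested compounds plus 3 SD, set per campaign, cut at about 14% in these data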;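 further: inhibitors block serine hydrolase probe labeling of LYPLA1 so polarization falls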
Target sequence (O75608 whole entry, looked up): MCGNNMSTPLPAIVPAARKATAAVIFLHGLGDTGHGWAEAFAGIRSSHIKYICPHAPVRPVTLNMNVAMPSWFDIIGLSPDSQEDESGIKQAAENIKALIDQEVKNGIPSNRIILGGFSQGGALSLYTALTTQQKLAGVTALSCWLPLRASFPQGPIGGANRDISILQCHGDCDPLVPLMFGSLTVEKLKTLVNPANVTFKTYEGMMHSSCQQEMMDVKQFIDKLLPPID
ZTA counter = ZTA (EBV) inhibition in EBNA-1 counter-screen; 320,000 tested, 0.15% active; ZTA-DNA binding, fluorescence polarization; P03206; inhibition, % at 11 µM; in the data active means inhibition above about 33%
Target sequence (P03206 whole entry, looked up): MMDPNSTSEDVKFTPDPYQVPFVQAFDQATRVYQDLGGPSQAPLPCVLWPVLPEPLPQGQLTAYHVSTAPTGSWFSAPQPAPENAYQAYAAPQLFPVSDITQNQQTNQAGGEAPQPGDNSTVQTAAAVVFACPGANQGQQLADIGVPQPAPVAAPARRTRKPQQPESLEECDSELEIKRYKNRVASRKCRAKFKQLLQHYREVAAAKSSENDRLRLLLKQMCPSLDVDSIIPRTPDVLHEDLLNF
LANA-H2B inh = blocks KSHV LANA binding to histone H2A/H2B. AID 2629. cell-free LANA-H2A/H2B peptide, fluorescence polarization. 320,000 tested, 0.6% active. Q9QR71. inhibition, % (test concentration not listed); in the data active means inhibition mostly above about 10%, no sharp cut-off; inactive means mostly below about 6.7%
EBNA-1 inh = blocks EBNA-1 binding to DNA; EBNA-1 DNA binding, fluorescence polarization; inhibition, % at 14.8 µM; 300,000 tested, 0.34% active; in the data active means inhibition above about 28%
LYPLA2 inh = counter-screen for PME1 inhibitors: inhibitors of human LYPLA2 | AID 2177 | inhibition, % at 5.9 µM | O95372 | 320,000 tested, 0.38% active | recombinant LYPLA2, FP-Rh probe fluorescence polarization;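 active means inhibition above the screen-wide mean plus 3 SD, limit set per campaign, cut at about 26% in these data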
LYPLA2 confirm = counter-screen for PME1 inhibitors: confirmation of human LYPLA2 inhibitors | recombinant LYPLA2, FP-Rh probe fluorescence polarization | 1,100 tested, 72% active | shares compounds with LYPLA2 inh | AID 2232 | inhibition, % at 5.9 µM;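 active means mean inhibition across replicates above the hit cutoff set in the primary screen, cut at about 26% in these data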;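 further: blocked labeling of the enzyme by serine hydrolase FP-Rh probe lowers polarization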
LYPLA2 ABPP = LYPLA2 (human) inhibition, late stage results; shares compounds with LYPLA2 inh; rhLYPLA2 in mouse brain proteome, gel ABPP FP-Rh; inhibition, % at 20 µM; 150 tested, 30% active; AID 652029;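 active means inhibition of LYPLA2 enzyme probe labeling above about 50%, limit read from the data; inactive means inhibition below that limit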;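 further: loss of FP-Rh probe labeling of the LYPLA2 gel band measured as band density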
Of the large screens only hits and unclear results are named; the others gave an inactive call (follow-up assays come after a bar, where shown).

Cc1ncoc1C(=O)N1CCCC(N2CCN(c3cccc(C(F)(F)F)c3)CC2)C1 (stereo unspecified)	LYPLA2 inh 62.9 | LYPLA2 confirm 69.3 | LYPLA2 ABPP inactive
CCOC(=O)c1ccccc1NC(=O)COC(=O)CC1CCCCC1	none
COc1ccc(N2CCN(C(=O)Cc3ccc(-n4c(=O)[nH]c5ccccc5c4=O)cc3)CC2)cc1	LYPLA2 inh 56.7 | LYPLA2 confirm 51.5 | LYPLA2 ABPP inactive
Cc1noc(C)c1S(=O)(=O)Nc1ccc(C(=O)N2CCN(c3cccc(Cl)c3)CC2)cc1	LYPLA2 inh 30.3 | LYPLA2 confirm inactive
CN(Cc1ccccc1)c1nc2c(c(=O)[nH]c(=O)n2C)n1Cc1ccccc1	none
Cc1cc(C)c2nc(NC(=O)CN3C(=O)NC4(CCCC4)C3=O)sc2c1	none
Cc1cc(/C=C2\SC(=O)N(CC(=O)Nc3ccccc3F)C2=O)c(C)n1C	LYPLA2 inh 41.9 | LYPLA2 confirm 26.2
COC(=O)N/N=C/c1ccccc1OCCOc1ccc(OC)cc1	LYPLA2 inh 35.3 | LYPLA2 confirm 41.6
CCN1CCN(Cc2ccc(NC(=O)c3cc(NC(=O)C(=O)c4c[nH]c5ccccc45)cc(OC)c3)cc2C(F)(F)F)CC1	none
O=C(CCN1CCN(Cc2ccccc2)CC1)NNC(=O)Nc1cccc(Cl)c1	none
O=C(c1ccc(S(=O)(=O)Nc2cccc(C(F)(F)F)c2)cc1)N1CCN(c2ccccc2O)CC1	none (no result: LANA-H2B inh)
CC(=O)c1ccc(N2CCN(C(=O)CCCc3nc4ccccc4s3)CC2)cc1	LYPLA2 inh 41.7 | LYPLA2 confirm 43.7
CCOC(=O)c1c(NC(=O)CSc2n[nH]c(-c3ccco3)n2)sc(C)c1C	none
C#CCn1c(=NC(=O)CN2C(=O)CCC2=O)sc2cc(S(N)(=O)=O)ccc21	LYPLA2 inh 32.5 | LYPLA2 confirm 47.0
CC(C)OC(=O)c1ccc2nc3ccccc3nc2c1	none
Cc1ccc(Nc2nnc(SCn3nnc4ccccc4c3=O)s2)cc1	none
CCOC(=O)C(C)Sc1nc(=O)n2ccccc2n1 (stereo unspecified)	none
COc1ccc(N2CCN(C(=O)CSc3nc4[nH]ncc4c(=O)n3-c3cccc4ccccc34)CC2)cc1	LYPLA2 inh 33.9 | LYPLA2 confirm 29.6
Cc1ccc(C(=O)O)cc1-c1ccc(/C=C2\SC(=O)N(CC(=O)Nc3ccccc3)C2=O)o1	LYPLA2 inh 27.4 | LYPLA2 confirm 25.9
O=C(NC1CCCCCC1)c1ccc(-n2cnnc2)cc1	none
Cc1occc1C(=O)N1CCCC(N2CCN(c3cccc(C(F)(F)F)c3)CC2)C1 (stereo unspecified)	LYPLA2 inh 27.5 | LYPLA2 confirm 28.2
CCOC(=O)C1(CCCc2ccccc2)CCN(CC(O)CO)CC1 (stereo unspecified)	none
C=CCNC(=S)/N=c1/ccccn1CC	none
COc1ccc(CCNC(=O)C(=O)NCC2CCCO2)cc1 (stereo unspecified)	none
CCOc1ccc(S(=O)(=O)NCCC(=O)NCC(c2ccc(OC)cc2)N2CCCCC2)cc1 (stereo unspecified)	none
O=C(CN1C(=O)S/C(=C\c2cc(Cl)c(O)c(Cl)c2)C1=O)Nc1ccccc1	LYPLA2 inh 91.8 | LYPLA2 confirm 81.7
COc1ccc(OC)c(NC(=O)c2cccc(NC(=O)c3ccccc3C(=O)O)c2)c1	none
CC(C)C(NC(=O)c1ccc(C(C)(C)C)cc1)C(=O)N1CCCC1 (stereo unspecified)	none
COc1ccc(N2CCN(C(=O)c3ccc(S(=O)(=O)NCc4ccco4)cc3)CC2)cc1	LYPLA2 inh 31.9 (no result: EBNA-1 inh) | LYPLA2 confirm 38.3
O=C(CCS(=O)(=O)c1ccccc1Cl)NC1CCCCCC1	none (no result: LYPLA1 inh, ZTA counter, EBNA-1 inh, LYPLA2 inh)
CC1(CCC(=O)N2CCCC(N3CCN(c4cccc(C(F)(F)F)c4)CC3)C2)CC1 (stereo unspecified)	LYPLA2 inh 32.4 | LYPLA2 confirm 30.6
O=C(c1ccncc1)c1ccc(N2CCN(C3CC(=O)N(Cc4ccccc4)C3=O)CC2)cc1 (stereo unspecified)	LYPLA2 inh 27.7 | LYPLA2 confirm inactive
Cc1cc(C(=O)N2CCCC(N3CCN(c4cccc(C(F)(F)F)c4)CC3)C2)c(C)o1 (stereo unspecified)	LYPLA2 inh 31.3 | LYPLA2 confirm 41.5
COc1ccc(N2CCN(C(=O)c3ccc(NS(=O)(=O)c4ccccc4)cc3)CC2)cc1	LYPLA2 inh 37.4 | LYPLA2 confirm 33.7
COc1ccc(/C=N/N2CCN(Cc3ccc(C)cc3)CC2)cc1Br	LYPLA2 inh 26.1 | LYPLA2 confirm inactive
COc1ccc(N2CCN(C(=O)c3ccc4c(c3)CCN4S(=O)(=O)c3ccccc3)CC2)cc1	LYPLA2 inh 34.6 | LYPLA2 confirm 41.5
COc1ccc(N/C=C(\C=C\C#N)S(=O)(=O)c2ccccc2)cc1	none
O=C(c1ccc(Cn2c(=O)[nH]c3ccccc3c2=O)cc1)N1CCN(c2ccccc2)CC1	LYPLA2 inh 34.9 | LYPLA2 confirm 27.9
COc1ccc(C(=O)ON=C2CCCc3nonc32)cc1	none (no result: LYPLA1 inh, ZTA counter, LANA-H2B inh, EBNA-1 inh, LYPLA2 inh) | LYPLA2 ABPP inactive
CC(=O)c1ccc(N2CCN(C(=O)CCCn3c(=O)[nH]c4ccccc4c3=O)CC2)cc1	LYPLA2 inh 53.3 | LYPLA2 confirm 48.6
COc1ccc(N2CCN(CCC(=O)c3ccc4ccccc4c3)CC2)cc1	LYPLA2 inh 28.6 | LYPLA2 confirm 26.5
O=[N+]([O-])c1cccnc1SCc1ccccc1	LYPLA2 inh 37.7 | LYPLA2 confirm 48.7
COc1cccc(N2CCN(C(=O)c3ccc(CSc4nc5ccncc5[nH]4)cc3)CC2)c1	LYPLA2 inh 31.1 | LYPLA2 confirm inactive
COc1ccc(CCn2c(C)cc(C(=O)CN3C(=O)C(=O)N(Cc4ccco4)C3=O)c2C)cc1	none (no result: EBNA-1 inh)
Cc1ccc(NC(=O)CN2C(=O)S/C(=C\c3cc(C)n(-c4cccc(C(=O)O)c4)c3C)C2=O)cc1	LYPLA2 inh 47.7 | LYPLA2 confirm 42.8
COc1ccc(NCc2cc(=O)oc3cc(NC(C)=O)ccc23)cc1	none
CCNC(=O)N(C)C[C@H]1N[C@@](C)(C(=O)OC)[C@H]2C(=O)N(C)C(=O)[C@@H]12	none (no result: LYPLA1 inh, ZTA counter, EBNA-1 inh, LYPLA2 inh)
CCO/C(=C/c1sc2ccc(OC)cc2[n+]1CCCS(=O)(=O)[O-])CC	none
COc1ccc(CCNC(=O)c2cccnc2Cl)cc1OC	none
COc1ccccc1NC(=O)c1cc2ccc(O)cc2o/c1=N\O	none
CSc1ccc(CN2CCC(C(=O)NCc3ccc(C)cc3)CC2)cc1	none
COc1ccc(N2CCN(C(=O)c3ccc(CSc4ccccc4)cc3)CC2)cc1	LYPLA2 inh 30.1 | LYPLA2 confirm 42.1

Screens deposited in PubChem by several laboratories.
